The list is not random: actives were taken first. Their share in the collection is about 4.5%.
Jurkat NFkB inh – inhibitors of the PMA/ionomycin-induced NF-kB reporter in Jurkat cells; PMA/ionomycin-induced NF-kB luciferase reporter, luminescence; inhibition, % at 4 µM; 330,000 tested, 0.53% active; AID 435003; in the data active means inhibition above about 50%
Mdm2-MdmX inh – inhibitors of human Mdm2/MdmX interaction; AID 485346; SaOS-2 split-luciferase Mdm2/MdmX complementation, luminescence; inhibition, % at 8 µM; O15151+Q00987; 330,000 tested, 3% active;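 active means inhibition of at least 50% at 8 µM in the primary screen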
Target sequence (O15151 whole entry, looked up): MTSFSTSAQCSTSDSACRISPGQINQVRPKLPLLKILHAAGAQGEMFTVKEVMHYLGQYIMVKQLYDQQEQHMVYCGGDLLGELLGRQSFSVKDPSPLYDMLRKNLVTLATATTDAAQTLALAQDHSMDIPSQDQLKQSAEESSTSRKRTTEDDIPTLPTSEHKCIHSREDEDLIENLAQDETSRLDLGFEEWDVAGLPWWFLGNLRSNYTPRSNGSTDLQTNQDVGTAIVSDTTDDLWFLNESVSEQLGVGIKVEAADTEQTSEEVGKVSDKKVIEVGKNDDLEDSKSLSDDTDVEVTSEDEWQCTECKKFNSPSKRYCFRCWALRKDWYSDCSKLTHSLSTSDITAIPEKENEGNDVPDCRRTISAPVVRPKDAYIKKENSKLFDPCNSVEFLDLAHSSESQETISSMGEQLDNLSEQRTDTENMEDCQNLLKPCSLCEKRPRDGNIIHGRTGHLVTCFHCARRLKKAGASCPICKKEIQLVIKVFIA
Target sequence (Q00987 whole entry, looked up): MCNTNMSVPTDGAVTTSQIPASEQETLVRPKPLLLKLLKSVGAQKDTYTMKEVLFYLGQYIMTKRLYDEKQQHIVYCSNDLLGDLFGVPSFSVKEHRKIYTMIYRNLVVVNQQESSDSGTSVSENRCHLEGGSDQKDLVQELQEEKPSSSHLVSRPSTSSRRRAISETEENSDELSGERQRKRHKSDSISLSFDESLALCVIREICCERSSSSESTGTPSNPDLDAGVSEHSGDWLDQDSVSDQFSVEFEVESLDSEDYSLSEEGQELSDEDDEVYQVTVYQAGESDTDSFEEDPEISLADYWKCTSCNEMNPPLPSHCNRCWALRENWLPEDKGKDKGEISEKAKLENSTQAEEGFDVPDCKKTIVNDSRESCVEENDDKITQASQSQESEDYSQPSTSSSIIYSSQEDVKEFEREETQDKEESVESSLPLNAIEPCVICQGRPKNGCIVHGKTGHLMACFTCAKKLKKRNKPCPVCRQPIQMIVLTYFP
697 NFkB inh – lowers PMA/ionomycin-induced NF-kB signal in 697 B cells; 697 B-cell NF-kB luciferase reporter, 16 h; inhibition, % at 4 µM; 330,000 tested, 0.33% active; AID 435022; in the data active means inhibition above about 35%
Gli-Sufu antag – Gli-Sufu pathway antagonism; 340,000 tested, 0.74% active; inhibition, % at 5 µM; Sufu-KO-LIGHT fibroblasts, Gli luciferase reporter luminescence; AID 588413;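 active means inhibition above about 55%, limit read from the data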
CSC inhib – blocks cancer stem cells; AID 2717; cancer stem cell-like cells viability, luminescence; 300,000 tested, 1.1% active; inhibition, % at 7.5 µM; in the data active means inhibition above about 75%; inconclusive means no clear call, values can overlap the other calls; tested in HMLE shEcad cells
Beta cell apopt – beta cell apoptosis inhibition; INS-1E cytokine-induced death, ATP luminescence, 48 h; percent of positive-control rescue, neutral wells zero; protection from apoptosis, % (no concentration beside the values); 300,000 tested, 0.8% active; AID 435005;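 active means Every replicate reaches about 75%, or at least half do and their mean reaches it too, limit read from the data; inconclusive means At least half of replicates reach the limit but their mean does not; inactive means Under half of replicates reach the limit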;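 further: higher means more ATP so stronger rescue from cytokine killing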
Mdm2 MdmX conf – human Mdm2/MdmX binding inhibition, confirmed | 10,000 tested, 55% active | shares compounds with Mdm2-MdmX inh | inhibition, % at 8 µM | luminescent assay; in the data active means inhibition above about 40%
FLuc counter – inhibits full-length luciferase, flagging false Mdm2/MdmX hits | shares compounds with Mdm2-MdmX inh | SaOS-2 full-length luciferase counterscreen, luminescence | inhibition, % at 8 µM | 6,200 tested, 77% active | AID 504607;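 active means mean inhibition at 8 µM reaching about 37%, which flags the compound as non-specific, limit read from the data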;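 further: p53-null SaOS-2 cells with luciferase driven by a doxycycline-inducible promoter; compound on cells about two nights before reading with doxycycline added after day one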
A number is an active result.

What do the screens show for `COc1ccccc1NS(=O)(=O)c1cc(NC(=O)CCc2nc3ccccc3c(=O)[nH]2)ccc1C`?
Jurkat NFkB inh: inactive; Mdm2-MdmX inh: inactive; 697 NFkB inh: inactive; Gli-Sufu antag: inactive; CSC inhib: inactive; Beta cell apopt: inactive

What do the screens show for `COc1ccccc1-c1cn[nH]c1-c1ccc(OCc2ccc(F)cc2)cc1O`?
Jurkat NFkB inh: inactive; Mdm2-MdmX inh: inactive; 697 NFkB inh: inactive; Gli-Sufu antag: inactive; CSC inhib: inconclusive; Beta cell apopt: inactive

How did Cc1nc(-n2[nH]c3c(c2=O)CCCC3)[nH]c(=O)c1Cc1ccccc1 do in these assays?
Jurkat NFkB inh: inactive; Mdm2-MdmX inh: 58; 697 NFkB inh: inactive; Gli-Sufu antag: inactive; CSC inhib: inactive; Beta cell apopt: inactive; Mdm2 MdmX conf: 64; FLuc counter: inactive

Results for Oc1ccc(Cl)cc1/C=C/c1ccc2cccc(O)c2n1 ?
Jurkat NFkB inh: inactive; Mdm2-MdmX inh: 60.2; 697 NFkB inh: inactive; Gli-Sufu antag: inactive; Mdm2 MdmX conf: inactive; FLuc counter: 62.8

How did O=C(COc1ccc(S(=O)(=O)N2CCOCC2)cc1)Nc1ccc(Cl)c(C(F)(F)F)c1 do in these assays?
Jurkat NFkB inh: inactive; Mdm2-MdmX inh: 61; 697 NFkB inh: inactive; Gli-Sufu antag: inactive; CSC inhib: inactive; Mdm2 MdmX conf: 43; FLuc counter: 65

How did N/C(=N\OC(=O)c1ccc(Cl)cc1)c1ccc(Cl)cc1 do in these assays?
Jurkat NFkB inh: inactive; Mdm2-MdmX inh: inactive; 697 NFkB inh: inactive; Gli-Sufu antag: inactive; CSC inhib: inactive; Beta cell apopt: inactive

Results for Cc1ccccc1OCCNc1cc(N2CC(C)NC(C)C2)ccc1[N+](=O)[O-] (stereo not given) ?
Jurkat NFkB inh: inactive; Mdm2-MdmX inh: 80.5; 697 NFkB inh: inactive; Gli-Sufu antag: inactive; Beta cell apopt: inactive; Mdm2 MdmX conf: inactive

Results for COc1cc(-c2nc3cnccn3c2Nc2ccccc2)ccc1O ?
Jurkat NFkB inh: inactive; Mdm2-MdmX inh: 56.8; 697 NFkB inh: inactive; Gli-Sufu antag: inactive; CSC inhib: inactive; Beta cell apopt: inactive; Mdm2 MdmX conf: inactive; FLuc counter: 94.1

How did O=C(OCc1ccc([N+](=O)[O-])cc1)c1cc([N+](=O)[O-])ccc1N1CCOCC1 do in these assays?
Jurkat NFkB inh: inactive; Mdm2-MdmX inh: inactive; 697 NFkB inh: inactive; Gli-Sufu antag: inactive; CSC inhib: inactive; Beta cell apopt: inactive

How did CCC(CO)Oc1cc(NCc2ccc(C)cc2)c2ncn(C(C)C)c2c1 (stereo not given) do in these assays?
Jurkat NFkB inh: inactive; Mdm2-MdmX inh: inactive; 697 NFkB inh: inactive; Gli-Sufu antag: inactive; CSC inhib: inactive; Beta cell apopt: inactive

Results for Cc1ccc(S(=O)(=O)N2CCOCC2)cc1C(=O)Nc1nc(-c2ccccn2)cs1 ?
Jurkat NFkB inh: inactive; Mdm2-MdmX inh: 76; 697 NFkB inh: inactive; Gli-Sufu antag: inactive; CSC inhib: inactive; Beta cell apopt: 76; Mdm2 MdmX conf: 65; FLuc counter: inactive

Results for CC(C)c1nc(SCC(=O)N2CCCc3ccccc32)c2c(=O)n(C)c(=O)n(C)c2n1 ?
Jurkat NFkB inh: inactive; Mdm2-MdmX inh: 55; 697 NFkB inh: inactive; Gli-Sufu antag: inactive; CSC inhib: inactive; Beta cell apopt: inactive; Mdm2 MdmX conf: 47; FLuc counter: 51

How did COc1ccc(Cl)cc1C(=O)O/N=C(\N)c1ccccn1 do in these assays?
Jurkat NFkB inh: inactive; Mdm2-MdmX inh: inactive; 697 NFkB inh: inactive; Gli-Sufu antag: inactive; CSC inhib: inactive; Beta cell apopt: inactive

Results for COC(=O)C1=C(C(=O)OC)[C@@H]2N(Cc3ccccc3)c3ccccc3[C@@]23C[C@@H](C(=O)OC)N(C(C)=O)C3=N1 ?
Jurkat NFkB inh: inactive; Mdm2-MdmX inh: inactive; 697 NFkB inh: inactive; Gli-Sufu antag: inactive; CSC inhib: inactive; Beta cell apopt: inactive

How did CCOC(=O)N1CCN(S(=O)(=O)c2ccc(C(=O)Nc3sc4c(c3C(=O)OC)CCN(C)C4)cc2)CC1 do in these assays?
Jurkat NFkB inh: inactive; Mdm2-MdmX inh: 100.4; 697 NFkB inh: inactive; Gli-Sufu antag: inactive; CSC inhib: inactive; Mdm2 MdmX conf: inactive

How did CC(C)C[C@H]1CN=C(Nc2ccccc2)N1CC1CCC(C(C)(C)C)CC1 (stereo not given in full) do in these assays?
Jurkat NFkB inh: inactive; Mdm2-MdmX inh: 100; 697 NFkB inh: inactive; Gli-Sufu antag: inactive; CSC inhib: 79; Beta cell apopt: 111; Mdm2 MdmX conf: inactive; FLuc counter: inactive

Results for COc1ccc(Cl)cc1NC(=O)COc1ccc(S(=O)(=O)N2CCOCC2)cc1C ?
Jurkat NFkB inh: inactive; Mdm2-MdmX inh: 68; 697 NFkB inh: inactive; Gli-Sufu antag: inactive; CSC inhib: inactive; Beta cell apopt: inactive; Mdm2 MdmX conf: inactive

What do the screens show for `CC(C)CC(=O)NC(c1cccs1)c1ccc2cccnc2c1O` (stereo not given)?
Jurkat NFkB inh: inactive; Mdm2-MdmX inh: 72; 697 NFkB inh: inactive; Gli-Sufu antag: 72; CSC inhib: 102; Beta cell apopt: 110; Mdm2 MdmX conf: 85; FLuc counter: inactive

How did O=C(NNC(=S)NC1CCCCC1)c1sc2ccccc2c1Cl do in these assays?
Jurkat NFkB inh: inactive; Mdm2-MdmX inh: inactive; 697 NFkB inh: inactive; Gli-Sufu antag: inactive; CSC inhib: inactive; Beta cell apopt: inactive

Results for CCOc1ccc(S(=O)(=O)N2CCOCC2)cc1NC(=O)CSCc1ccc(C)cc1 ?
Jurkat NFkB inh: inactive; Mdm2-MdmX inh: 52; 697 NFkB inh: inactive; Gli-Sufu antag: inactive; CSC inhib: inactive; Beta cell apopt: inactive; Mdm2 MdmX conf: 56; FLuc counter: 54

Results for COCCNC(=O)CCC1CCN(Cc2cccc(Oc3ccccc3)c2)CC1 ?
Jurkat NFkB inh: inactive; Mdm2-MdmX inh: inactive; 697 NFkB inh: inactive; Gli-Sufu antag: inactive; CSC inhib: inactive; Beta cell apopt: inactive

What do the screens show for `CCOC(=O)c1ccc(S(=O)(=O)N2CCN(CCc3ccncc3)CC2)cc1`?
Jurkat NFkB inh: inactive; Mdm2-MdmX inh: inactive; 697 NFkB inh: inactive; Gli-Sufu antag: inactive; CSC inhib: inactive; Beta cell apopt: inactive

What do the screens show for `COc1cc(-c2nc(-c3ccc(NC(=O)c4ccc5c(c4)OCO5)cc3)no2)cc(OC)c1OC`?
Jurkat NFkB inh: inactive; Mdm2-MdmX inh: 83; 697 NFkB inh: inactive; Gli-Sufu antag: inactive; CSC inhib: inactive; Beta cell apopt: inactive; Mdm2 MdmX conf: 77; FLuc counter: 44

How did O=S(=O)(CCSc1nc2ccccc2s1)c1nc2ccccc2s1 do in these assays?
Jurkat NFkB inh: inactive; Mdm2-MdmX inh: 99.2; 697 NFkB inh: inactive; Gli-Sufu antag: inactive; CSC inhib: inactive; Beta cell apopt: inactive; Mdm2 MdmX conf: 83.2; FLuc counter: 54.7

How did COc1ccccc1-c1nnc(Sc2nc([N+](=O)[O-])nn2C)o1 do in these assays?
Jurkat NFkB inh: inactive; Mdm2-MdmX inh: 78; 697 NFkB inh: inactive; Gli-Sufu antag: inactive; CSC inhib: inactive; Beta cell apopt: inactive; Mdm2 MdmX conf: 99; FLuc counter: 50
